Data published in the supplement of paper PMC10849652.
The full data set covers some 8,800 targets. This sample favours those with a hit. About 0.5% of all pairs of compound and target were hits. Unmarked numbers belong to inactive results.

Key:
Experiment in all cases: log2 fold change, soluble protein after heating vs DMSO (PISA); higher = thermal stabilisation; K562 lysate, 10 uM; active = over 0.2 and 3.5 SD of the protein, either way, in both replicates (recomputed)
erlotinib = compound: C#Cc1cccc(Nc2ncnc3cc(OCCOC)c(OCCOC)cc23)c1 [erlotinib]
Outline: (§1)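 Soluble protein was defined as the supernatant remaining after 21,000xg for 90 min, following pooling of heated aliquots and adjustment to 0.5% NP-40 at 4°C. Before that, crude K562 extract at 1 mg/mL protein in PBS pH 7.4 with 1 mM MgCl2 was treated with 10 μM compound for 30 min and heated for 3 min across 48°C-58°C. Quantification used TMTpro 16plex LC-MS/MS with channel sums equalised, and values are log-two fold changes in thermal stability relative to solvent controls from duplicates.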

[1] = compound: C/C(=N\NC(=O)C1=CC(=CC=C1)S(=O)(=O)N2CCOCC2)/C3=C(C=CC(=C3)Cl)O
Outline: as §1

[2] = compound: C1=CC(=CC=C1C2=NC3=C(N2)C=C(C=C3)C(=O)N)OC4=CC=C(C=C4)Cl
Outline: as §1

[3] = compound: C1=CC2=C(C=CC(=C2)/C=C\3/C(=O)NC(=NCC4=CC=CS4)S3)N=C1
Outline: as §1

[4] = compound: C1=CC2=NC=CN=C2C=C1/C=C/3\C(=O)NC(=O)S3
Outline: as §1

[5] = compound: C1=CC=C(C=C1)C2=NC(=C(N2)C3=CC=NC=C3)C4=CC(=C(C=C4)Cl)O
Outline: as §1

[6] = compound: C1=CC=C2C(=C1)C3=NNC4=CC=CC(=C43)C2=O
Outline: as §1

[7] = compound: C1CCN(C1)C(=O)NC2=CC=CC(=C2)NC3=NC=C(C(=N3)NCCC4=CN=CN4)Br
Outline: as §1

[8] = compound: C1CN(CCC1(CC2=CC=C(C=C2)Cl)N)C3=NC=NC4=C3C=CN4
Outline: as §1

IRAK-1-4 Inhibitor I = compound: C1COCCN1CCN2C3=CC=CC=C3N=C2NC(=O)C4=CC(=CC=C4)[N+](=O)[O-] [IRAK-1-4 Inhibitor I]
Outline: as §1

ibrutinib = compound: C=CC(=O)N1CCC[C@@H](n2nc(-c3ccc(Oc4ccccc4)cc3)c3c(N)ncnc32)C1 [ibrutinib]
Outline: as §1

[9] = compound: CC(=O)c1cnc2ccc(-c3cc(Cl)c(O)c(Cl)c3)nc2c1N[C@H]1CC[C@H](CN(C)C)CC1
Outline: as §1

ralimetinib = compound: CC(C)(C)Cn1c(N)nc2ccc(-c3[nH]c(C(C)(C)C)nc3-c3ccc(F)cc3)nc21 [ralimetinib]
Outline: as §1

[10] = compound: CC(C)(O)CC(=O)NCCn1ccc2ncnc(Nc3ccc(Oc4cccc(C(F)(F)F)c4)c(Cl)c3)c21
Outline: as §1

[11] = compound: CC(C)C1=C2N=C(C=C(N2N=C1)NCC3=CC=CC=C3)NCCCCCCN
Outline: as §1

[12] = compound: CC1=C(C(CC(=O)N1)C2=CC=C(C=C2)C(F)(F)F)C(=O)NC3=C(C=C4C(=C3)C=NN4)F
Outline: as §1

[13] = compound: CC1=C(C2=C(C=C1)C(=O)C3=CC=CC=C3N2CCCN)C
Outline: as §1

[14] = compound: CC1=C(C=C(C=C1)NC(=O)C2=CC(=CC=C2)C(C)(C)C#N)NC3=CC4=C(C=C3)N=CN(C4=O)C
Outline: as §1

[15] = compound: CC1=C(C=C(C=C1)NC(=O)C2=CC(=CC=C2)N(C)C)NC(=O)C3=CC=C(C=C3)O
Outline: as §1

[16] = compound: CC1=CC=C(C=C1)SC2=C3C=C(SC3=CN=C2)C(=O)N
Outline: as §1

UniProt Q8NDV3, sequence (Q8NDV3 whole entry, looked up): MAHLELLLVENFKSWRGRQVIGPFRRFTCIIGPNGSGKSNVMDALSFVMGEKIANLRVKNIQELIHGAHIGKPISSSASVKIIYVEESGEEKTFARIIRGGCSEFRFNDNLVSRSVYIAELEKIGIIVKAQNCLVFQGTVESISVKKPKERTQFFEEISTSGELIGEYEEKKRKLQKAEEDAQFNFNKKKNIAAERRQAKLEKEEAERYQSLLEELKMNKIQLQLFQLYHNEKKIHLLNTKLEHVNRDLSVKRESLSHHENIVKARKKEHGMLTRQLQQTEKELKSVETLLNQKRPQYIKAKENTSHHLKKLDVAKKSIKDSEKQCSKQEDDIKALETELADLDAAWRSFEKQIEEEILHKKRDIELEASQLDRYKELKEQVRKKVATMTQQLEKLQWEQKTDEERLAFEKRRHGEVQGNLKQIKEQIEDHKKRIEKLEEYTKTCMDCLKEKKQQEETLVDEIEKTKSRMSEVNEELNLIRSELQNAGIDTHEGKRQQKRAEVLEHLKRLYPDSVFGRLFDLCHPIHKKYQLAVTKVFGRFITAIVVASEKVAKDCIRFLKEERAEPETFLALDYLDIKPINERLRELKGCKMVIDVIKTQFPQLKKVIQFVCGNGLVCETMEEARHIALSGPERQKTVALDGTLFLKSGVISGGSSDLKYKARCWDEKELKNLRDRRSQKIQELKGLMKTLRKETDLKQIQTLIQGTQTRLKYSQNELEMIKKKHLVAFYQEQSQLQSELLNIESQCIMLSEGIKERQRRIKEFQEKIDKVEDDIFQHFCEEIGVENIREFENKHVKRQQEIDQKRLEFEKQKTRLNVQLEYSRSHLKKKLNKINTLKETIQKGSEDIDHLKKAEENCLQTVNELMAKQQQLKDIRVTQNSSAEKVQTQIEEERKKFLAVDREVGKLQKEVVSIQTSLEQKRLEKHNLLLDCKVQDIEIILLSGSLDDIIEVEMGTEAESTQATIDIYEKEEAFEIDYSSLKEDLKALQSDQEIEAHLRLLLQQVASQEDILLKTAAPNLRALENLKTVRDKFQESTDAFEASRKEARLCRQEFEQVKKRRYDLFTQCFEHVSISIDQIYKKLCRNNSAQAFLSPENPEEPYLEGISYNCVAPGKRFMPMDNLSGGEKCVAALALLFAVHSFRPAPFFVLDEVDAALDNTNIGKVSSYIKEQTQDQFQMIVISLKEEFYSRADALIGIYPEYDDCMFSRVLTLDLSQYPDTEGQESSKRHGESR
UniProt P62316, sequence (P62316 whole entry, looked up): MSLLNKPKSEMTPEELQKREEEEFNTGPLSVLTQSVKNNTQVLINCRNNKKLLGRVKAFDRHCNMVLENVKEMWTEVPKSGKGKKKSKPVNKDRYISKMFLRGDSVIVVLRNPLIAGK
UniProt P41440, sequence (P41440 whole entry, looked up): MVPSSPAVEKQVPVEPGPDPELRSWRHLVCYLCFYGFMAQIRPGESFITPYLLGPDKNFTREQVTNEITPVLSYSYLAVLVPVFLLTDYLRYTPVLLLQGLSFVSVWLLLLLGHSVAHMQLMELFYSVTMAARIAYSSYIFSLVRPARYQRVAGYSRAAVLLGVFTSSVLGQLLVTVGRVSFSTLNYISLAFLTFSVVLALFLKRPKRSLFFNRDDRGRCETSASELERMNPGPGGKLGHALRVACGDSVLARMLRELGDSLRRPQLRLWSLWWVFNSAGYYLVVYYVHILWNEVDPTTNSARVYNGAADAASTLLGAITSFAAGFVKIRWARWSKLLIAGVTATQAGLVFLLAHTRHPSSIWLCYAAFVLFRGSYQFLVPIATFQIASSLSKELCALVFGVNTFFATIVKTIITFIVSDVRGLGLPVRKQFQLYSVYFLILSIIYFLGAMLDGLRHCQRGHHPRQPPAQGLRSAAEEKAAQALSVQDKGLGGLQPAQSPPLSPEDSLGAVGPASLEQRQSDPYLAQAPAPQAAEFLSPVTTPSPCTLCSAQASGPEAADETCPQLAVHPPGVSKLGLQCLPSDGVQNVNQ
UniProt Q13188, sequence (Q13188 whole entry, looked up): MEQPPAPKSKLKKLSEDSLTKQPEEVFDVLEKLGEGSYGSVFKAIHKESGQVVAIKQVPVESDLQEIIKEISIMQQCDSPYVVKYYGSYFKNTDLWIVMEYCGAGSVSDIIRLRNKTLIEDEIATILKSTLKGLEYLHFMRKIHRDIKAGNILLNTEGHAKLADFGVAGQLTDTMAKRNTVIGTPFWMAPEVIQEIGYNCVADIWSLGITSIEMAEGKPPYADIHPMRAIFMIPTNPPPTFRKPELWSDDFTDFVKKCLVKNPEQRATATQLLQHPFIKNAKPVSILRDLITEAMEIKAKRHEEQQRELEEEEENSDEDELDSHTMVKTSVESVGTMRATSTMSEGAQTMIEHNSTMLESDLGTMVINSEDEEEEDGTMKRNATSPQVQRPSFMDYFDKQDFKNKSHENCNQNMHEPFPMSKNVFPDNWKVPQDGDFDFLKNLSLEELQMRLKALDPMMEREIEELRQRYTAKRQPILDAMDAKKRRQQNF
UniProt O00506, sequence (O00506 whole entry, looked up): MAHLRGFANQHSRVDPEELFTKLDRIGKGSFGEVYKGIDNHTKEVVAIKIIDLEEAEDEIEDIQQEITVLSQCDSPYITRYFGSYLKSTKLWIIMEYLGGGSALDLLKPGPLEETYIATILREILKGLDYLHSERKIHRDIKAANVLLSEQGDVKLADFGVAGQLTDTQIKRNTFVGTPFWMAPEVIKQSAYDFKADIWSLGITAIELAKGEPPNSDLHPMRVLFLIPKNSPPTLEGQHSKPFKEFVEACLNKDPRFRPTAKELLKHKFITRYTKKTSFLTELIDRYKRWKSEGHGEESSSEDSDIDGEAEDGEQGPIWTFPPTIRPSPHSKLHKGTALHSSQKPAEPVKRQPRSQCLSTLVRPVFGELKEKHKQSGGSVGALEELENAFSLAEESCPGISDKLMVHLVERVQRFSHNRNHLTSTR
UniProt Q6P1M0, sequence (Q6P1M0 whole entry, looked up): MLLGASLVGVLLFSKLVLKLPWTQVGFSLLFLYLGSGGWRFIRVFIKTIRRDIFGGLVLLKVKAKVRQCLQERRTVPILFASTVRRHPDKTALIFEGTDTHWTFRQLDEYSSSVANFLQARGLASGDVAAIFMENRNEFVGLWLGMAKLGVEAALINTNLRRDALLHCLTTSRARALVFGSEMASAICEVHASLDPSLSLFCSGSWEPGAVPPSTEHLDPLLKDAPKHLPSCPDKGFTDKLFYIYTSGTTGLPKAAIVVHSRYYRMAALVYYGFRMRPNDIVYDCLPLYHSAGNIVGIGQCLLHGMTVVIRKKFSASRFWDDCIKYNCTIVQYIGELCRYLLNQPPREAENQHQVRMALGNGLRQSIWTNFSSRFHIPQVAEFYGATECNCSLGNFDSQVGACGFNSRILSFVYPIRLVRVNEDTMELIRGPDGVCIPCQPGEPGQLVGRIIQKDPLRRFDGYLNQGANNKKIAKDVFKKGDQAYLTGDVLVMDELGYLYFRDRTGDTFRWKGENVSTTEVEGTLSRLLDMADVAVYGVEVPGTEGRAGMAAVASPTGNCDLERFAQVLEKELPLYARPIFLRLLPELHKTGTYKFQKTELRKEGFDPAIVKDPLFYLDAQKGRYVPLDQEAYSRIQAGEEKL
UniProt P62306, sequence (P62306 whole entry, looked up): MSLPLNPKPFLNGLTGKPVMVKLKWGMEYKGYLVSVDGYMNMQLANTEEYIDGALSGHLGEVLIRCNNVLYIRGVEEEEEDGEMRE
UniProt P62318, sequence (P62318 whole entry, looked up): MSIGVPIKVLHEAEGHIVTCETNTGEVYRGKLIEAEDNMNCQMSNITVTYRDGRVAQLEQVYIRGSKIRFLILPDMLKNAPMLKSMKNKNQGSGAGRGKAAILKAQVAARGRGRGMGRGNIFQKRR

Target | log2 fold change (erlotinib) | log2 fold change [1] | log2 fold change [2] | log2 fold change [3] | log2 fold change [4] | log2 fold change [5] | log2 fold change [6] | log2 fold change [7] | log2 fold change [8] | log2 fold change (IRAK-1-4 Inhibitor I) | log2 fold change (ibrutinib) | log2 fold change [9] | log2 fold change (ralimetinib) | log2 fold change [10] | log2 fold change [11] | log2 fold change [12] | log2 fold change [13] | log2 fold change [14] | log2 fold change [15] | log2 fold change [16]
SLC19A1 (UniProt P41440) | -0.032 | -0.024 | 0.049 | -0.04 | -0.025 | -0.001 | -0.017 | -0.023 | 0.023 | 0.033 | 0.049 | 0.013 | -0.004 | -0.054 | -0.019 | 0.019 | -0.044 | 0.009 | 0.004 | -0.003
SMC1B isoform 3 (UniProt Q8NDV3) | -0.002 | 0.265 (active) | 0.003 | -0.04 | -0.067 | 0.02 | -0.032 | 0.048 | 0.205 | 0.043 | 0.013 | 0.017 | 0.07 | -0.029 | 0.001 | -0.012 | -0.001 | 0.021 | 0.026 | -0.005
SLC27A4 (UniProt Q6P1M0) | 0.022 | 0.01 | -0.023 | 0.052 | 0.063 | -0.009 | 0.041 | 0.015 | 0.084 | -0.003 | -0.004 | 0.029 | 0.009 | -0.027 | 0.049 | 0.077 | -0.042 | -0.051 | 0.028 | 0.003
STK25 (UniProt O00506) | 0.037 | -0.04 | -0.038 | 0.021 | 0.012 | 0.031 | 0.317 (active) | 0.052 | -0.022 | -0.001 | -0.021 | 0.165 | -0.071 | 0.007 | -0.006 | -0.02 | -0.038 | -0.042 | 0.035 | -0.025
SNRPF (UniProt P62306) | -0.029 | -0.07 | 0.081 | -0.017 | -0.065 | 0.028 | -0.034 | -0.018 | 0.001 | 0.007 | -0.027 | -0.013 | -0.024 | -0.072 | -0.004 | 0.015 | -0.137 | 0.018 | 0.028 | -0.082
STK3 isoform 2 (UniProt Q13188) | -0.009 | -0.1 | 0.012 | -0.07 | -0.001 | 0.016 | 0.181 | 0.157 | 0.031 | -0.005 | 0.11 | 0.364 | -0.001 | 0.037 | 0.026 | -0.005 | 0 | -0.025 | 0.016 | -0.073
SNRPD3 (UniProt P62318) | 0.017 | 0.021 | 0.016 | -0.057 | 0.013 | -0.013 | 0.033 | 0.019 | 0.044 | 0.026 | -0.033 | 0.035 | 0.067 | -0.018 | -0.05 | 0.017 | 0.019 | -0.012 | -0.004 | -0.008
SNRPD2 (UniProt P62316) | 0.019 | 0.005 | 0.058 | -0.004 | -0.018 | -0.001 | -0.035 | 0.004 | -0.008 | 0.004 | -0.028 | -0.033 | -0.018 | -0.041 | 0.007 | -0.011 | 0.016 | 0.01 | 0.015 | -0.005
